Screening results as filed in PubChem BioAssay.
BH1578 lux ind: quorum light induction in luxS cqsA deficient V. cholerae; V. cholerae BH1578 lux reporter, luminescence, 6 h; activation, % at 18.7 µM; hit rate 0.16% among 350,000; in the data active = activation mostly above about 9.7%, no sharp cut-off
PriA SSB inh: inhibitors of Klebsiella pneumoniae PriA binding to SSB C-terminal tail; AlphaScreen SSBct-PriA binding, biotinylated peptide; hit rate 0.6% among 430,000; inhibition, % at 33 µM; AID 1272365; in the data active = inhibition mostly above about 37%, no sharp cut-off; inactive = mostly below about 20%;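 note: plate controls were negative control peptide for no effect and reference peptide for full effect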
CCHF vOTU inh: CCHFV vOTU protease inhibition; Pep-AMC fluorescence; inhibition, % at 11.5 µM; hit rate 0.55% among 370,000; AID 651958; in the data active = inhibition above about 30%; note: 0% = vehicle wells with enzyme and 100% = no enzyme wells
SARS 3CLpro inh: SARS-CoV 3CLpro protease inhibition | recombinant SARS-CoV 3CLpro, quenched FRET peptide cleavage | P0C6X7 | hit rate 0.14% among 290,000 | AID 1706 | inhibition, % at 6 µM; in the data active = inhibition above about 12%
VHR inh abs: DUSP3 (human) phosphatase inhibition. P51452. recombinant VHR phosphatase, pNPP absorbance. inhibition, % at 13.3 µM. hit rate 0.52% among 290,000; in the data active = inhibition above about 50%
Target sequence (P51452 whole entry, looked up): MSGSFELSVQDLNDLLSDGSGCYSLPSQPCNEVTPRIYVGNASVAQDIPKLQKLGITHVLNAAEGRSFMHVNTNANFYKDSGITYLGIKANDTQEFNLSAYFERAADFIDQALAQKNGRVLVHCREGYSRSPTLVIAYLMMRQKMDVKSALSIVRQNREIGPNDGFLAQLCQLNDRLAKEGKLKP
TcdB inh: inhibitors of Clostridioides difficile toxin B glycohydrolase; P18177; TcdB glycohydrolase enzymatic assay, plate reader; inhibition, % at 9.99 µM; hit rate 0.24% among 350,000; in the data active = inhibition above about 10%
An asterisk follows results filed as active. This is a sample that favours compounds with a hit; in the whole collection about 1.3% have one here.

For Cc1ccsc1C=Nn1c(-c2ccccn2)n[nH]c1=S the results were PriA SSB inh 88*.
COCCN(Cc1ccco1)C(=O)C1CCCN(c2ncnc3c2nc2n3CCCCC2)C1 (stereo not drawn) was read as BH1578 lux ind 0, PriA SSB inh 8, CCHF vOTU inh 5, SARS 3CLpro inh -11, VHR inh abs 52* and TcdB inh 1.
COc1ccc(NC(=O)C(=O)NCC(c2ccc(C)cc2)N2CCOCC2)cc1Cl (stereo not drawn) was read as PriA SSB inh -20.
Cc1nn2cc(-c3cccc(Cl)c3)cnc2c1Br was read as BH1578 lux ind inactive, PriA SSB inh -4, CCHF vOTU inh 1, SARS 3CLpro inh -2, VHR inh abs 30 and TcdB inh 10*.
O=C(NCCCCNC(=O)c1c(F)c(F)c(F)c(F)c1F)c1c(F)c(F)c(F)c(F)c1F was read as BH1578 lux ind 0, PriA SSB inh -8, CCHF vOTU inh -5, SARS 3CLpro inh -1 and VHR inh abs 10.
O=C(/C=C/c1ccc(-c2cccc([N+](=O)[O-])c2)o1)N1CCCCC1 was read as PriA SSB inh -8.
Screening O=C(Nc1ccc(-c2ccc(N3CCCCC3)nn2)cc1)Nc1cccs1 returned PriA SSB inh -8.
Screening Cc1ccc([C@@H](O)CNC(=O)NCCOc2ccccc2)o1 returned PriA SSB inh -5.
Cc1ccc(NC(=S)NC(NC(=O)c2ccccc2C)C(Cl)(Cl)Cl)c(C)c1 (stereo not drawn) was read as BH1578 lux ind 0, PriA SSB inh 8, CCHF vOTU inh 15, SARS 3CLpro inh 13* and VHR inh abs 2.
`CC1(Cc2ccc3c(c2)OCO3)C(=O)Nc2ccc(-c3cccc(C(F)(F)F)c3)cc21` (stereo not drawn) gave BH1578 lux ind inactive, CCHF vOTU inh -2 and TcdB inh 0.
`CCCCn1nnnc1NCc1ccc(C)cc1` gave BH1578 lux ind 0, PriA SSB inh -21, CCHF vOTU inh -4, SARS 3CLpro inh 0, VHR inh abs 19 and TcdB inh 1.
Screening Cc1ccc2c(c1)c1c(n2CC(O)Cn2c(C)nc3ccccc32)CCCC1 (stereo not drawn) returned BH1578 lux ind 0, PriA SSB inh -9, CCHF vOTU inh 4, SARS 3CLpro inh 0, VHR inh abs -18 and TcdB inh 1.
Screening O=C(c1csc(Nc2ccccc2)n1)N1CCN(Cc2ccc3c(c2)OCO3)CC1 returned PriA SSB inh active.
Cc1ccc(NC(=O)Nc2ccc(N3CCOCC3)cc2)cc1 was read as PriA SSB inh 1.
`CCOc1ccc(-c2csc(SCc3ccc(C(=O)NCc4ccccn4)o3)n2)cc1` gave PriA SSB inh 14*.
Screening CCCn1c2ccccc2c2cn[nH]c(=O)c21 returned BH1578 lux ind 0, PriA SSB inh -6, CCHF vOTU inh 5, SARS 3CLpro inh 5, VHR inh abs 59* and TcdB inh 1.
NS(=O)(=O)c1ccc(CCNC(=O)c2ccc(CS(=O)(=O)c3ccc(Br)cc3)o2)cc1 was read as BH1578 lux ind -7, PriA SSB inh -16, CCHF vOTU inh 5, SARS 3CLpro inh -2, VHR inh abs 7 and TcdB inh 12*.
For O=C1CS/C(=N\N=C2\NC(=O)C(CC(=O)c3ccc(F)cc3)S2)N1 (stereo not drawn) the results were PriA SSB inh 46*.
For O=C(Nc1ccc([N+](=O)[O-])cc1)Nc1ccc2c3c(cccc13)CC2 the results were PriA SSB inh 38*.
Cc1nc2[nH]c(=S)[nH]c2c(=O)[nH]1 was read as BH1578 lux ind -6, PriA SSB inh 3, CCHF vOTU inh -6 and TcdB inh 29*.
`O=C(O)c1ccc(-c2nnc(-c3ccccc3)o2)cc1` gave BH1578 lux ind inactive, PriA SSB inh -1, CCHF vOTU inh 1, SARS 3CLpro inh -2, VHR inh abs 42 and TcdB inh 13*.
`CCc1ccc([C@@H]2CC=C(C(=O)O)[C@H](c3ccccc3)N2S(=O)(=O)c2ccc(C)cc2)cc1` gave BH1578 lux ind -1, PriA SSB inh 3, CCHF vOTU inh 21 and TcdB inh -1.
CCC(=O)Nc1nc2ccccc2n1CCN(C)C was read as BH1578 lux ind inactive, PriA SSB inh 2, CCHF vOTU inh 7, SARS 3CLpro inh -3, VHR inh abs 57* and TcdB inh 0.
For Cc1cc([N+](=O)[O-])cc([N+](=O)[O-])c1NCC(C)C the results were BH1578 lux ind inactive, PriA SSB inh 44*, CCHF vOTU inh 2, SARS 3CLpro inh 2, VHR inh abs 3 and TcdB inh 1.
Screening NS(=O)(=O)c1ccc(Nc2ccc3cc(S(=O)(=O)N4CCCCC4)ccc3n2)cc1 returned BH1578 lux ind -1, PriA SSB inh -15, CCHF vOTU inh 25, SARS 3CLpro inh 7, VHR inh abs -14 and TcdB inh -10.
For Cc1cccc2sc(N(CCCn3ccnc3)C(=O)c3ccco3)nc12 the results were PriA SSB inh 45*.
Screening O=C(CSc1ccc(-c2ccccn2)nn1)NCc1ccco1 returned PriA SSB inh 71*.
For c1cnc(-c2noc(C3CN(Cc4ccsc4)C3)n2)nc1 the results were PriA SSB inh -11.
Screening COc1ccccc1Nc1c2c(nc3ccc(N)cc13)CCCC2 returned BH1578 lux ind -1, PriA SSB inh 53*, CCHF vOTU inh 2, SARS 3CLpro inh -1, VHR inh abs -8 and TcdB inh 2.
C#CCOCCOCCOCCNc1nc(N2CCN(C(=O)CCCCCCCCCCNC(=O)[C@H]([C@@H](C)CC)n3cc(CCCCN=C(N)N)nn3)CC2)nc(N2CCN(C(=O)CCCCCCCCCCNC(=O)[C@H](CO)n3cc(CCCCCN)nn3)CC2)n1 was read as BH1578 lux ind 2 and PriA SSB inh 39*.
For O=C(NCC1CCCO1)C1CCCN(S(=O)(=O)c2ccc(F)cc2)C1 (stereo not drawn) the results were BH1578 lux ind inactive, PriA SSB inh -9, CCHF vOTU inh 18, SARS 3CLpro inh 8, VHR inh abs 26 and TcdB inh -1.
`COC(=O)CN1CCN(C(c2ccccc2)c2ccccc2)CC1` gave BH1578 lux ind 0, PriA SSB inh -15, CCHF vOTU inh 14, SARS 3CLpro inh -4 and VHR inh abs -2.
For c1ccc(CNc2nc(-c3ccccc3)nc3ccccc23)cc1 the results were BH1578 lux ind inactive, PriA SSB inh -40, CCHF vOTU inh 1, SARS 3CLpro inh 0, VHR inh abs 8 and TcdB inh 1.
Screening Cc1cc(C)c2sc(N(CCCn3ccnc3)C(=O)Cc3ccccc3)nc2c1 returned PriA SSB inh 32.
COC(=O)C1=C(N)n2c(s/c(=C\c3cccnc3)c2=O)=C(C(=O)OC)C1c1cccnc1 (stereo not drawn) was read as SARS 3CLpro inh 4 and VHR inh abs -12.
